PubChem BioAssay (NCI)
About 83,000 compounds went through this panel and 20% of them were active in at least one assay; those are over-represented in the sample as a whole.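 Interpretation: 100, growth as untreated; towards 0, rising growth inhibition; 0, no net growth; 0 to -100, cell death. Compounds scoring below 10 were considered active.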 Values without a mark were called inactive. The source made the active and inactive calls.

Key:
Assay in all cases: NCI-60 one-dose screen, 48 h (100 = growth as untreated, 0 = no growth, -100 = all killed)
Conditions in all cases: 10 µM unless noted
DU-145 prostate = tested on: DU-145 prostate
K-562 leukemia = tested on: K-562 leukemia
MALME-3M melanoma = tested on: MALME-3M melanoma
MDA-MB-231 breast = tested on: MDA-MB-231 breast
RXF 393 renal = tested on: RXF 393 renal
SF-268 CNS = tested on: SF-268 CNS
SF-295 CNS = tested on: SF-295 CNS
SF-539 CNS = tested on: SF-539 CNS
UACC-257 melanoma = tested on: UACC-257 melanoma
M14 melanoma = tested on: M14 melanoma
HCT-15 colon = tested on: HCT-15 colon
HT29 colon = tested on: HT29 colon
SNB-19 CNS = tested on: SNB-19 CNS
U251 CNS = tested on: U251 CNS
PC-3 prostate = tested on: PC-3 prostate
SK-MEL-5 melanoma = tested on: SK-MEL-5 melanoma
UACC-62 melanoma = tested on: UACC-62 melanoma
LOX IMVI melanoma = tested on: LOX IMVI melanoma
SK-MEL-28 melanoma = tested on: SK-MEL-28 melanoma

Compound | growth (DU-145 prostate) | growth (K-562 leukemia) | growth (MALME-3M melanoma) | growth (MDA-MB-231 breast) | growth (RXF 393 renal) | growth (SF-268 CNS) | growth (SF-295 CNS) | growth (SF-539 CNS) | growth (UACC-257 melanoma) | growth (M14 melanoma) | growth (HCT-15 colon) | growth (HT29 colon) | growth (SNB-19 CNS) | growth (U251 CNS) | growth (PC-3 prostate) | growth (SK-MEL-5 melanoma) | growth (UACC-62 melanoma) | growth (LOX IMVI melanoma) | growth (SK-MEL-28 melanoma)
CN(C[C@H]1Cc2c(cccc2N2CCN(Cc3ccccn3)CC2)CN1)[C@H]1CCCc2cccnc21 | 66.6% | 9.95% (active) | 88.3% | 70.2% | 77.9% | 63.8% | 43.4% | 83% | 93.1% | 62.3% | 37.3% | 36.9% | 57.6% | 32.5% | 45.7% | 55.8% | 85.1% | 44.9% | 88.5%
COc1ccc(-c2nc3sc(-c4cc(OC)c(OC)c(OC)c4)nn3c2/C=C2/C(=O)Nc3ccc(F)cc32)cc1 | -61.9% (active) | 19.9% | -48.3% (active) | -31% (active) | -32% (active) | -7.6% (active) | -17.2% (active) | 97.7% | -25% (active) | -53.4% (active) | -3.94% (active) | -49.9% (active) | 11% | -87.4% (active) | -25% (active) | -39.2% (active) | -26.1% (active) | 17.8% | -72.8% (active)
COc1cccc(-c2cc3c(O)cc(C#N)cc3[nH]2)c1 | 101% | 82.5% | 100% | 73% | 112% | 98.9% | 90.6% | 85.5% | 86.9% | 86.6% | 80.9% | 94.6% | 93.1% | 85.3% | 81.8% | 82.1% | 70.9% | 92.4% | 97.8%
CCn1c2ccccc2c2cc(NC(=O)Nc3ccc([N+](=O)[O-])cc3C)ccc21 | 65.7% | 8.55% (active) | 64.5% | 29.3% | -31.1% (active) | 64.9% | 13.1% | 47% | 20% | 32.6% | 25.5% | 17.9% | 66.6% | 31.5% | 19.2% | 48.1% | 38.9% | 39.2% | 67.2%
CC(=O)OC[C@]12CC[C@H]3[C@@H](C[C@H]4O[C@]45CC=CC(=O)[C@]35C)[C@]1(O)CC[C@@]2(O)[C@@](C)(O)C1CC(C)=C(C)C(=O)O1 (some centres undefined) | 7.44% (active) | 5.58% (active) | -58.4% (active) | -14.7% (active) | -62.8% (active) | -49.5% (active) | -11.9% (active) | -42.7% (active) | 13.7% | 2.6% (active) | 0% (active) | -21.2% (active) | 5.89% (active) | -14.5% (active) | 2.94% (active) | -78.7% (active) | -71.1% (active) | -74.9% (active) | -49.9% (active)
COc1ccc(C(=O)N2NC(=O)/C(=C/c3cn(-c4ccccc4)nc3-c3ccccc3)N=C2c2ccccc2)cc1 | 108% | 105% | 105% | 93.8% | 104% | 98.2% | 86.9% | 115% | 95% | 110% | 98.2% | 99% | 88.6% | 91.2% | 95.3% | 105% | 93% | 99.2% | 105%
COc1cc(C(=O)/C=C/c2c(C)n([O-])c3ccc(C(F)(F)F)cc3[n+]2=O)cc(OC)c1OC | 91.3% | 52.9% | 106% | 99.6% | -35.4% (active) | 96.1% | 105% | 96.5% | 74.2% | 88.9% | 86.1% | 5.72% (active) | 90.9% | 87.1% | 91.8% | 102% | 91.4% | 88.4% | 98.8%
CC12CCC3C4(C)COC(c5ccccc5Cl)OC4CCC3(C)C1CC(C1=CCOC1=O)O2 (centres undefined) | 83.9% | 23.9% | 90.6% | 71.7% | 80.4% | 70.1% | 64.3% | 84.7% | 49.3% | 65.9% | 41.2% | 57.1% | 78.7% | 74.1% | 47.9% | 17.1% | 45.8% | 58.6% | 60.5%
O=C(NS(=O)(=O)c1ccc2ccccc2c1)n1cc(-c2ccncc2)c(-c2ccc(Cl)c(O)c2)n1 | 113% | 85.6% | 17.1% | 49.6% | 52.9% | 96.2% | 91.1% | 80.9% | 31.9% | 28.4% | 82.1% | 70.3% | 109% | 84.5% | 74.2% | 77.5% | 15.5% | 49.9% | 54.6%
COc1cc(NC(=O)SC2=NCCS2)cc(OC)c1 | 101% | 93.6% | 102% | 110% | 120% | 106% | 113% | 90.6% | 104% | 103% | 105% | 103% | 90.5% | 97.7% | 93.6% | 98.1% | 88.9% | 98.3% | 98.5%
CCCCCCCCCCCCCCCCCCNC(=O)[C@H]1CSC(c2ccc(OC)cc2O)N1 (some centres undefined) | 22.5% | 25.7% | 96.6% | 38.1% | 32.5% | 50.6% | 93% | 66% | 88.3% | 65.3% | 80.7% | 45.3% | 81.2% | 63.9% | 69.7% | 93.1% | 74.9% | 62.4% | 50.5%
O=C(C1=Cc2cc3ccccc3n2Cc2cnnn21)c1ccccc1 | 85.6% | 21.4% | 76.9% | 54.3% | 54.6% | 58.8% | 56.3% | 57.8% | 74.6% | 22.2% | 38.6% | 7.8% (active) | 32.2% | 32.6% | 47.7% | 45.8% | 44.4% | 49.8% | 64.8%
O=S(=O)(NCCCNc1nccc(-n2ccc3cccnc32)n1)c1cccc(C(F)(F)F)c1 | 101% | 100% | 112% | 106% | 103% | 95.5% | 112% | 109% | 108% | 107% | 103% | 111% | 102% | 97.8% | 103% | 106% | 98.8% | 99.9% | 106%
Cc1nc2cncc(C#Cc3cncc(C(=O)Nc4ccc(CN5CCN(C)CC5)c(C(F)(F)F)c4)c3)c2nc1C | 17.5% | 7.52% (active) | -38.8% (active) | -49.4% (active) | -26.2% (active) | 16.1% | 20.5% | -41.9% (active) | 14% | -24.8% (active) | 8.31% (active) | 3.88% (active) | 49.7% | 36% | 25.6% | -18.1% (active) | -32% (active) | -77.9% (active) | -8.83% (active)
CC(NNC(C)c1ccccc1)c1ccccc1 (centres undefined) | 110% | 114% | 123% | 113% | 116% | 109% | 111% | 101% | 109% | 101% | 105% | 95.2% | 100% | 106% | 94% | 101% | 110% | 101% | 118%
Cc1ccc2[nH]c(=O)c3c(c2c1)Oc1ncn2nc(-c4ccco4)nc2c1C3c1ccc(Cl)cc1 (centres undefined) | 98.5% | 93.2% | 96.3% | 89.4% | 93.2% | 91.8% | 95.9% | 89.8% | 95.5% | 100% | 91.6% | 101% | 88.2% | 97.7% | 93.7% | 99% | 101% | 90.4% | 103%
